The entries come from a sample that favours hits as a whole.
ST2 inh: inhibitors of human ST2 (IL1RL1) binding to IL-33. AlphaLISA ST2-Fc/biotin-IL-33 interaction, 1 h. actives 2.3% (n = 78,000). inhibition, % for hits at 17 µM; in the data active = inhibition above about 30%
Active calls of the source: *; i = inactive.

SMILES	ST2 inh
O=C1CSC(c2cccnc2)N1c1cccc(F)c1 (stereo not drawn)	i
O=C(Nc1cccc([N+](=O)[O-])c1)C1CC1c1ccccc1 (stereo not drawn)	i
COc1cc2c(cc1CNC(=O)CC(=O)Nc1cccc(C)c1C)OCCO2	i
Cc1cc(N2C[C@H]3C[C@H](O)[C@H](O)C[C@H]3C2)nc(-c2ccccc2)n1	i
COc1ccccc1/C=C/C1=NC(=C\c2ccccc2Cl)/C(=O)O1	i
Cc1ccc(NC(=O)COc2ccc(Cl)cc2)cc1[N+](=O)[O-]	i
COc1cccc(NC(=O)NC[C@H]2O[C@@H](CO)[C@@H](O)[C@H]2N2CCN(c3ccccn3)CC2)c1	36%*
CCOC(=O)c1sc(-n2[nH]c(=O)c3ccccc3c2=O)c(C(=O)OCC)c1C	i
CCN(C(=O)Cc1c(C(=O)O)[nH]c2ccccc12)c1ccccc1	i
CC1CC(=O)N(CC(=O)NCc2ccco2)c2ccccc2S1 (stereo not drawn)	i
CCOc1ccc(C2C3=C(CCCC3=O)Nc3nc(SCC)[nH]c(=O)c32)cc1 (stereo not drawn)	i
COc1cccc(-c2cc(N3CCN(S(=O)(=O)Cc4ccccc4)CC3)ncn2)c1	i
COc1ccc(-n2cc3c([N+](=O)[O-])cc([N+](=O)[O-])cc3n2)cc1	i
COc1cc(CN2CCN(c3ccccc3C)CC2)cc([N+](=O)[O-])c1O	89%*
O=C(Nc1ccccc1-c1ccccc1)c1ccccc1	i
COC(=O)[C@H](Cc1ccc(OC)cc1)NC(=O)[C@H]1CN(S(=O)(=O)c2ccccc2)CCN1C(=O)C1CCNCC1	i
COc1ccc(/C=C2/SC(=O)N(CCC(=O)Nc3ccccc3Br)C2=O)cc1	i
Cc1ccc(S(=O)(=O)N2CCN(C(=O)c3ccccc3)C2)cc1[N+](=O)[O-]	i
COc1cccc(C2CC(c3ccc(Br)cc3)=NN2C(=O)CCCC(=O)O)c1OC (stereo not drawn)	i
Cc1nc(Oc2ccccc2)c2c3c(sc2n1)CCCC3	i
CN1C[C@@H](NC(=O)COc2ccccc2)C[C@H]1c1nc(-c2cccnc2)no1	65%*
O=C(Cc1ccc(F)cc1)Nc1c(C(=O)Nc2cccc(F)c2)oc2ccccc12	93%*
CC(Cc1ccccn1)N1CCN(c2nc(-c3ccccc3)nc3c2CCC3)CC1 (stereo not drawn)	i
COC(=O)c1cc(O)c(C(=O)c2c(O)cccc2C(=O)O)c(O)c1	i
COc1ccc(-c2ccnc(N[C@H]3CO[C@H]4[C@@H]3OC[C@@H]4NC(=S)Nc3cccc(C#N)c3)n2)cc1	i
SMILES	ST2 inh
CCn1c(C(C)NC(C)=O)nc2ccccc21 (stereo not drawn)	i
COc1ccccc1N1CCN(S(=O)(=O)c2ccc3c(c2)NC(=O)CC(=O)N3)CC1	i
Cc1nc(NCCCN2CCOCC2)c2cc(-c3ccccc3)sc2n1	i
Cc1ccccc1C1=N/C(=C\c2ccco2)C(=O)O1	44%*
Cc1nnsc1CN(C)C(=O)CCC(=O)NC1CCCC1	97%*
Cc1ccc(N=Cc2nc(-c3ccccc3F)oc2O)c(C)c1	33%*
Cc1c(C(=O)NCc2ccc(F)cc2)oc2ccc(S(=O)(=O)N3CCCC(C)C3)cc12 (stereo not drawn)	i
CN(C)c1ccc(C(=O)N[C@H]2C[C@H]3C(=O)NC[C@@H](CCC(=O)NCc4cccs4)N3C2)cc1	i
COc1ccc2[nH]c3c(c2c1)CCNC3=O	i
CN=C(NS(=O)(=O)c1cc(C)ccc1C)c1ccccc1	i
COc1ccc(CNC(=O)C2CCN(Cc3cccc(OCc4ccccc4)c3)CC2)cc1	i
Oc1ccc(N=Cc2cccc(I)c2O)cc1-c1nc2ccccc2o1	41%*
CCc1nc(C)c(C(=O)NCCOc2cccc3cccnc23)o1	i
Oc1oc(-c2ccc(Cl)cc2)nc1C=Nc1ccccc1Cl	i
COc1cc(/C=C/c2cc(O)cc(O)c2)ccc1O	i
O=C(CSc1nc2c(c(=O)n1-c1ccc(Cl)cc1)SCC2)N1CCCc2ccccc21	i
N#CC1=C(N)OC2=C(C(=O)CCC2)C1c1coc2ccccc2c1=O (stereo not drawn)	i
FC(F)(F)C1CN(c2ccc(-c3ccccc3)nn2)CCO1 (stereo not drawn)	96%*
O=C(CSc1ncnc2ccccc12)Nc1ccc2nsnc2c1	i
Cc1noc(C)c1CC(=O)N1CCCC(CCc2ccc(F)cc2)C1 (stereo not drawn)	i
Brc1ccc(-c2cn3ccccc3n2)s1	i
Cc1ccc(N2C(=O)C(C)SC23C(=O)Nc2ccccc23)cc1 (stereo not drawn)	i
CC(=O)c1cccc(NC(=O)C(Cc2ccccc2)N2C(=O)c3ccccc3C2=O)c1 (stereo not drawn)	i
NS(=O)(=O)c1ccc(NC(=O)c2ccc(-c3ccc(Br)cc3)o2)cc1	i
O=C(Nc1cc2c(cc1C(=O)c1ccc(Br)cc1)OCCO2)c1ccccc1	i
CCN(CC)c1ccc(CN2CCN(C)CC2)cc1	56%*
COc1cc(-c2ccc(NC(C)=O)c(OC)c2)ccc1NC(C)=O	i
O=C(Nc1ccc(-n2cccn2)cc1)C1CCCCN1Cc1cc2ccccc2[nH]1 (stereo not drawn)	i
Cc1ccc2nc(-c3ccc(N=Cc4ccc5c(c4)OCO5)cc3O)oc2c1	32%*
O=C1NC(=O)N(c2ccccc2)C(=O)C1C(c1ccccc1)c1ccccc1 (stereo not drawn)	i

Bioassay records from PubChem BioAssay.
